Results filed as inconclusive are left out. Active and inactive are the calls of the source. Unless noted, calls follow the shape of the dose curve; as a rule, active = well fitted curve in the direction sought with a large enough effect in the repeat runs; inconclusive = weak or mixed curves; inactive = no such curve, though single readings can be large; an effect the other way counts as inactive or inconclusive.
Key:
[1] = qHTS assay to identify small molecule agonists of the RXR signaling pathway - cell viability counter screen (AID 1159529);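 also: HEK 293T cells carrying an RXR-alpha UAS beta-lactamase reporter; series mostly up to about 77 µM; nearly all actives have a fitted effect of over 50% in size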
Summary of the method: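 RXR-alpha-UAS-bla HEK 293T cells in medium with 2% charcoal-stripped FBS were preincubated 5 hr, then exposed to compounds for 16 hr at 37 C. Viability was read as CellTiter-Glo luminescence after 30 min at room temperature.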

[2] = qHTS assay to identify small molecule antagonists of the retinoid acid receptor (RAR) signaling pathway - cell viability counter screen (AID 1159551); also: nearly all actives have a fitted effect of over 35% in size
Summary of the method: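 Cells (C3RL4) are plated, incubated overnight, dosed with compound in DMSO, then given retinol at 1 uM final. After 6 h at 37 C, CellTiter-Glo is added and luminescence read following 30 min at room temperature.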

[3] = qHTS assay to identify small molecule antagonists of the retinoic acid receptor (RAR) signaling pathway (AID 1159552; also: nearly all actives have a fitted effect of over 50% in size)
Summary of the method: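 RARE-luc C3RL4 cells; cpds + 1 uM (final) retinol, 6 hr, 37 C/5% CO2; luciferase reagent, 30 min RT, luminescence readout. Inhibitors of retinol-driven signal scored.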

[4] = qHTS assay to identify small molecule agonists of the retinoic acid receptor (RAR) signaling pathway (AID 1159553); also: potency is read from the fitted curve at half-maximal effect
Summary of the method: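 Seed C3RL4 reporter cells at 1,000 per well and incubate overnight at 37 C. Add compounds in DMSO, incubate 6 hr. Add luciferase reagent, wait 30 min at room temperature, read luminescence.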

[5] = qHTS assay to identify small molecule antagonists of the estrogen related receptor (ERR) signaling pathway from Tox21 library - cell viability counter screen (AID 1224834); also: nearly all actives have a fitted effect of over 30% in size
Summary of the method: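 ERR cells, 2,000/well; 6 h settle at 37 C/5% CO2; pin-tool compound transfer in DMSO; 17.5 h at 37 C; CellTiter-Fluor, 30 min; fluorescence intensity.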

[6] = biological target: Luciferin 4-monooxygenase (Photinus pyralis) (UniProt P08659); assay: qHTS assay to identify small molecule inhibitors of firefly luciferase (AID 1224835); also: nearly all actives have a fitted effect of over 25% in size; also: potency is read from the fitted curve at half-maximal effect
Chain of Luciferin 4-monooxygenase (Photinus pyralis) (P08659 whole entry, looked up): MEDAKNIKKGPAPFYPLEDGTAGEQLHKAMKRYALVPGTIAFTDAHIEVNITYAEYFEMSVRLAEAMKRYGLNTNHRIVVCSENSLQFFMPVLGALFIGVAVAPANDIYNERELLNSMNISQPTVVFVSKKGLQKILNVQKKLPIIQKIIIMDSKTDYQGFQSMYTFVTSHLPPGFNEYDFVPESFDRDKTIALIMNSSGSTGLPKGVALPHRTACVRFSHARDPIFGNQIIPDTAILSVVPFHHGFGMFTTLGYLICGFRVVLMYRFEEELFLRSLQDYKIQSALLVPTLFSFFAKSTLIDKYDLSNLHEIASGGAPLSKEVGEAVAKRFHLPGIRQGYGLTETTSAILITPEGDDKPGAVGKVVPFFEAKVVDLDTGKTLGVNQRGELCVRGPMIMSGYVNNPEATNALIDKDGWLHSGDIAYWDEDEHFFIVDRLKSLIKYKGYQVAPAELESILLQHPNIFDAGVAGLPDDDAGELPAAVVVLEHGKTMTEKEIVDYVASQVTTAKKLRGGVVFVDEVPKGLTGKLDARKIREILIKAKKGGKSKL
Summary of the method: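 Biochemical qHTS: compounds run as interplate titrations against purified firefly enzyme, with D-luciferin and ATP each at its KM concentration. Light output recorded by CCD imaging.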

[7] = qHTS assay to identify small molecule agonists of the constitutive androstane receptor (CAR) signaling pathway - cell viability counter screen (AID 1224836); also: series mostly up to about 92 µM; nearly all actives have a fitted effect of over 45% in size
Summary of the method: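 HepG2 cells stably carrying hCAR and a CYP2B6-2.2kb reporter were plated 4 h, then given compounds at 15 concentrations plus PK11195 (final 0.75 uM). After 23 h at 37 C, viability was read by CellTiter-Fluor fluorescence.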

[8] = qHTS assay to identify small molecule antagonists of the constitutive androstane receptor (CAR) signaling pathway - cell viability counter screen (AID 1224837); also: series mostly up to about 92 µM; nearly all actives have a fitted effect of over 45% in size
Summary of the method: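 Viability was measured with CellTiter-Fluor in a HepG2 line carrying stably transfected hCAR and a CYP2B6-2.2kb construct. Cells were exposed for 23 hr at 37 C to 15 compound concentrations with 50 nM CITCO as agonist.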

[9] = biological target: Nuclear receptor subfamily 1 group I member 3 (Homo sapiens) (UniProt Q14994); assay: qHTS assay to identify small molecule antagonists of the constitutive androstane receptor (CAR) signaling pathway (AID 1224838); also: nearly all actives have a fitted effect of over 40% in size
Chain of Nuclear receptor subfamily 1 group I member 3 (Homo sapiens) (Q14994 whole entry, looked up): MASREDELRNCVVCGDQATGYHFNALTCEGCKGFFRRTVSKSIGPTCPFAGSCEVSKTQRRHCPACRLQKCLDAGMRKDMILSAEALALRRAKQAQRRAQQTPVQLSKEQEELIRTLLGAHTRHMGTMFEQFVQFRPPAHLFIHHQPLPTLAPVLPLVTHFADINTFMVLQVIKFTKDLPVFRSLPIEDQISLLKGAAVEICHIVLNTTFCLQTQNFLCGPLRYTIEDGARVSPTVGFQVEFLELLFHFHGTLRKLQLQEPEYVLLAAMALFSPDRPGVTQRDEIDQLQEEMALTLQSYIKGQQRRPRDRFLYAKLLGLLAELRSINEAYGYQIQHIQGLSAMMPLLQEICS
Summary of the method: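 Antagonist mode used CITCO at a final 50 nM to activate CAR in human hepatoma HepG2 cells carrying stable hCAR and a 2.2 kb CYP2B6 promoter-luciferase construct. Compounds were tested at 15 concentrations over 24 h, with luminescence as the end point.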

[10] = biological target: Nuclear receptor subfamily 1 group I member 3 (Homo sapiens) (UniProt Q14994); assay: qHTS assay to identify small molecule agonists of the constitutive androstane receptor (CAR) signaling pathway (AID 1224839); also: nearly all actives have a fitted effect of over 15% in size; also: potency is read from the fitted curve at half-maximal effect
Summary of the method: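 HepG2 cells stably expressing hCAR and a CYP2B6-2.2kb luciferase reporter were treated with compounds at 15 concentrations plus 0.75 uM PK11195 (final) for 24 h at 37 C; luminescence was read after ONE-Glo addition.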

[11] = qHTS assay to identify small molecule antagonists of the estrogen related receptor signaling pathway with the pleiotropic PPARgamma coactivator (PGC) from Tox21 10K library - cell viability counter screen (AID 1224840; active = well fitted cell-killing curve with a large enough effect in the repeat runs, not every such curve was filed as active; also: nearly all actives have a fitted effect of over 40% in size)
Summary of the method: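 Multiplexed viability counter screen in the PGC/ERR cell line: cells treated with DMSO-dissolved compounds for 17.5 hours at 37 C, then viability measured as CellTiter-Fluor fluorescence.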

[12] = biological target: Thyrotropin receptor (Homo sapiens) (UniProt P16473); assay: qHTS assay to identify small molecule agonists of the thyroid stimulating hormone receptor (TSHR) signaling pathway (AID 1224843; calls by dose curve; also: nearly all actives have a fitted effect of over 45% in size)
Chain of Thyrotropin receptor (Homo sapiens) (P16473 whole entry, looked up): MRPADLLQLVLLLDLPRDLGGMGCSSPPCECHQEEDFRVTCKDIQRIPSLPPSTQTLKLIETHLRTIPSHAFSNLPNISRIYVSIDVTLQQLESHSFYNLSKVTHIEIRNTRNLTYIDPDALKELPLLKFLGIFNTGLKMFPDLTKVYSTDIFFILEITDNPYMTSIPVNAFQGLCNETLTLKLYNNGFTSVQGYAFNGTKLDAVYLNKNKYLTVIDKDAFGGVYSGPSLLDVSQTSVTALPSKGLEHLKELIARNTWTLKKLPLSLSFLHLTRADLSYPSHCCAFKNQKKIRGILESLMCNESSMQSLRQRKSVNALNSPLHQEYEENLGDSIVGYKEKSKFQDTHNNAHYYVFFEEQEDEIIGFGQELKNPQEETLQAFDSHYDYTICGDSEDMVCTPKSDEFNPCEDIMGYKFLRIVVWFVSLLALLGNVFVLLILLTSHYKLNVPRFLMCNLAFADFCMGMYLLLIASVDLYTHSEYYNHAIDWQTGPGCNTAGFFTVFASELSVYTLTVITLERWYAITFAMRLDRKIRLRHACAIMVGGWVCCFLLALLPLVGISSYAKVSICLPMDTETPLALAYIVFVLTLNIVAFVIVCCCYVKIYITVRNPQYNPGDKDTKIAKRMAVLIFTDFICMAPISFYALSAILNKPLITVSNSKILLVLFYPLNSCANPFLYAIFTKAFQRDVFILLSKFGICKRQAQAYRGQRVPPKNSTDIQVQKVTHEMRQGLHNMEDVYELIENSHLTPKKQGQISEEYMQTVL
Summary of the method: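 HEK293/TSHR, 800 cells/well; cpd 30 min RT; add cAMP-d2 + anti-cAMP-cryptate, 1 h RT; fluorescence read on plate reader. 15-pt titration, n=3.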

[13] = qHTS assay to identify small molecule agonists of the hypoxia (HIF-1) signaling pathway - cell viability counter screen (AID 1224844; calls by dose curve; also: nearly all actives have a fitted effect of over 50% in size)
Summary of the method: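 Cytotoxicity was measured in parallel with the HRE-driven beta-lactamase readout: after 17 hrs of compound exposure at 37C, HRE-bla ME-180 cells received CellTiter-Glo and luminescence was recorded 30 min later.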

[14] = qHTS assay to identify small molecule antagonists of the estrogen related receptor signaling pathway with the pleiotropic PPARgamma coactivator (PGC) from Tox21 10K library (AID 1224841; call rule not given here; also: series mostly up to about 92 µM; actives are mostly falling curves and most rising ones were filed inactive; nearly all actives have a fitted effect of over 50% in size)
Summary of the method: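 Steps: plate 2,000 PGC/ERR cells per well; incubate 6 h at 37 C with 5% CO2; transfer compounds from DMSO stocks by pin tool; incubate 18 h at 37 C; add One-Glo; measure luminescence 30 min later.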

[15] = qHTS assay to identify small molecule agonists of the estrogen related receptor signaling pathway with the pleiotropic PPARgamma coactivator (PGC) from Tox21 10K library (AID 1224842); also: nearly all actives have a fitted effect of over 15% in size
Summary of the method: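 PGC/ERR reporter cell line, 2,000 cells per well, incubated 6 h at 37 C before 23 nL compound in DMSO was added. After 18 h at 37 C, One-Glo luminescence read following 30 min at room temperature.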

[16] = qHTS assay to identify small molecule antagonists of the estrogen related receptor (ERR) signaling pathway (AID 1224819)
Summary of the method: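 qHTS in ERR cells, 2,000/well, 1536 format. Cpd (DMSO) added after 6 h settle, 18 h 37 C. One-Glo luminescence, 30 min RT.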

[17] = qHTS assay to identify small molecule agonists of the estrogen related receptor (ERR) signaling pathway (AID 1224820)
Summary of the method: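 Following a 6 h settling period, 2,000 ERR cells per well receive DMSO-dissolved compounds by pin tool and incubate 18 h at 37 C; agonist activity is scored from One-Glo luminescence read 30 min post-addition.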

[18] = test system: estrogen-related receptor alpha (ERRalpha) with PGC-1alpha coactivator, human; assay: qHTS assay to identify small molecule antagonists of the estrogen related receptor signaling pathway with the pleiotropic PPARgamma coactivator (PGC) (AID 1224821; calls by dose curve)
Summary of the method: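 Screening used NTP's PGC/ERR cells, dosed via pin tool with compound in DMSO alongside positive and negative controls. After 18 h at 37 C, One-Glo reagent sat 30 min at room temperature before luminescence detection.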

[19] = qHTS assay to identify small molecule antagonists of the estrogen related receptor signaling pathway with the pleiotropic PPARgamma coactivator (PGC) cell viability counter screen (AID 1224822;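 also: series mostly up to about 46 µM; viability read after 17.5 h compound exposure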)
Summary of the method: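 Multiplexed viability counter screen run in PGC/ERR cells treated with compounds for 17.5 h at 37 C; live-cell protease signal measured by CellTiter-Fluor fluorescence.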

[20] = qHTS assay to identify small molecule agonists of the estrogen related receptor signaling pathway with the pleiotropic PPARgamma coactivator (PGC) (AID 1224823)
Summary of the method: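 In this quantitative high-throughput screen, an 18 h, 37 C treatment of PGC/ERR cells with compounds in DMSO preceded a One-Glo luminescence read taken after 30 min at room temperature.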

Measured: Potency

O=C(Cl)CCl
not listed: [14] | [15] | [16] | [17] | [18] | [19] | [20]
inactive: all other assays above

CC(Cl)(Cl)Cl
not listed: [16] | [17] | [18] | [19] | [20]
inactive: all other assays above

CNC(=O)NC(O)C(Cl)(Cl)Cl (stereo not given)
not listed: [14] | [15] | [16] | [17] | [18] | [19] | [20]
inactive: all other assays above

CCc1cc(OC)c(C[C@H](C)N)cc1OC
not listed: [14] | [15] | [16] | [17] | [18] | [19] | [20]
inactive: all other assays above

COc1cc(CC(C)N)cc(OC)c1OC (stereo not given)
not listed: [12] | [16] | [17] | [18] | [19] | [20]
inactive: all other assays above

CCNc1nc(NCC)nc(SC)n1
not listed: [14] | [15] | [16] | [17] | [18] | [19] | [20]
inactive: all other assays above

CC[C@@H](CO)NC(=O)[C@@H]1C=C2c3cccc4[nH]cc(c34)C[C@H]2N(C)C1
not listed: [8] | [9] | [10]
inactive: all other assays above

CS(=O)(=O)Cl
not listed: [14] | [15] | [16] | [17] | [18] | [19] | [20]
inactive: all other assays above

CCC(C(N)=O)N1CCCC1=O (stereo not given)
not listed: [14] | [15] | [16] | [17] | [18] | [19] | [20]
inactive: all other assays above

C=CCCC#N
not listed: [14] | [15] | [16] | [17] | [18] | [19] | [20]
inactive: all other assays above

CCCN1CCC[C@@H]2Cc3[nH]ncc3C[C@H]21
not listed: [10]
inactive: all other assays above

C=CCc1cc(OC)c2c(c1)OCO2
not listed: [14] | [15] | [16] | [17] | [18] | [19] | [20]
inactive: all other assays above

O=C(Cl)C(Cl)Cl
not listed: [14] | [15] | [16] | [17] | [18] | [19] | [20]
inactive: all other assays above

COc1cc(CCN)cc(OC)c1OC
not listed: [14] | [15] | [16] | [17] | [18] | [19] | [20]
inactive: all other assays above

C[C@]12C=CC(=O)C=C1CC[C@@H]1[C@@H]2CC[C@@]2(C)[C@H]1CC[C@]2(C)O
not listed: [16] | [17] | [18] | [19] | [20]
inactive: all other assays above

CCOC(=O)CCl
not listed: [14] | [15] | [16] | [17] | [18] | [19] | [20]
inactive: all other assays above

CCOC(=O)Nc1cccc(OC(=O)Nc2ccccc2)c1
active: [4] 27.3 µM | [6] 31.7 µM | [10] 30.6 µM
not listed: [14] | [15] | [16] | [17] | [18] | [19] | [20]
inactive: all other assays above

C=C(C)[C@H]1CN[C@H](C(=O)O)[C@H]1CC(=O)O
not listed: [14] | [15] | [16] | [17] | [18] | [20]
inactive: all other assays above

COc1cccc(C=O)c1
not listed: [16] | [17] | [18] | [19] | [20]
inactive: all other assays above
